Test results taken from the supplement of paper PMC10933113.
Structures can show the parent of a compound that is named as a salt. ± gives the uncertainty stated by the source.

Test system: THP-1
Test: CD54 surface expression induction over DMSO control (% over DMSO); higher = stronger dendritic cell activation
Conditions: exposure time: 24 h
Experimental: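 hCLAT-like CD54 and CD86 surface expression on THP1 cells after 24 h exposure at a single concentration (highest non-cytotoxic concentration, or 100-200 µM if not cytotoxic). Flow cytometry (iQue) was run on 5,000 live cells.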

| Structure (SMILES) | CD54 surface expression induction |
| --- | --- |
| O=[N+]([O-])c1ccc(Oc2ccc(C(F)(F)F)cc2[N+](=O)[O-])cc1 [Fluorodifen] (10 µM) | -6.85 ± 4.5 |
| O=[N+]([O-])c1cc([N+](=O)[O-])c2ccccc2c1 [1,3-Dinitronaphthalene] (200 µM) | 3.83 ± 2.5 |
| Nc1cc(Cl)ccc1O [2-Amino-4-chlorophenol] (200 µM) | 89.8 ± 6.4 |
| CCC(C)(c1ccc(O)cc1)c1ccc(O)cc1 [Bisphenol B] (200 µM) | 3.9 ± 0.67 |
| ClC1=C(Cl)C(Cl)(Cl)C(Cl)=C1Cl [Hexachlorocyclopentadiene] (200 µM) | 47.8 ± 5.2 |
| S=C=NCc1ccccc1 (10 µM) | 10.5 ± 7.8 |
| O=C(CCl)c1ccccc1 [2-Chloroacetophenone] (100 µM) | 24.1 ± 11 |
| COc1ccc(C(c2ccc(OC)cc2)C(Cl)(Cl)Cl)cc1 [Methoxychlor] (200 µM) | 27.4 ± 9.6 |
| CCC(C)(CC)c1cc(NC(=O)c2c(OC)cccc2OC)on1 [Isoxaben] (200 µM) | -4.09 ± 5.1 |
| O=C(O)c1ccc(=O)[nH]c1 [6-Hydroxynicotinic acid] (100 µM) | -3.56 ± 0.01 |
| NNCc1ccccc1 (100 µM) | -19.4 ± 21 |
| Nc1ccc([N+](=O)[O-])cc1N [4-Nitro-1,2-phenylenediamine] (100 µM) | 7.46 ± 2 |
| CC(C)(C)C(=O)CCl [1-Chloro-3,3-dimethyl-butan-2-one] (200 µM) | -19.8 ± 13 |
| CC(COc1ccc(Oc2ccccc2)cc1)Oc1ccccn1 (stereo not given) [Pyriproxyfen] (200 µM) | -4.39 ± 4.3 |
| COc1ccc2[nH]cc(CCN(C(C)C)C(C)C)c2c1 [5-Methoxy-N,N-diisopropyltryptamine hydrochloride] (224.7 µM) | -7.18 ± 11 |
| CCOC(=O)CC(SP(=S)(OC)OC)C(=O)OCC (stereo not given) [Malathion] (100 µM) | 3.59 ± 5.1 |
| c1ccc(-c2cccc(-c3ccccc3)c2)cc1 [1,1':3',1''-Terphenyl] (200 µM) | -8.04 ± 5.3 |
| O=C1C=CC(=O)c2ccccc21 (10 µM) | 239 ± 45 |
| Cc1ccc2c(c1N)C(=O)c1ccccc1C2=O [1-Amino-2-methylanthraquinone] (100 µM) | 131 ± 21 |
| CCNc1nc(NC(C)(C)C)nc(SC)n1 [Terbutryn] (100 µM) | 1.12 ± 1.2 |

| Structure (SMILES) | CD54 surface expression induction |
| --- | --- |
| O=C(O)c1ccccc1C(=O)Nc1cccc2ccccc12 [Naptalam*] (200 µM) | 183 ± 32 |
| c1ccc(Nc2ccc(Nc3ccccc3)cc2)cc1 [N,N'-Diphenyl-p-phenylenediamine] (200 µM) | -11.2 ± 11 |
| CS/C(C)=N\OC(=O)N(C)SN(C)C(=O)O/N=C(\C)SC [Thiodicarb] (10 µM) | -6.62 ± 5 |
| CCOP(=S)(OCC)Oc1cnc2ccccc2n1 [Quinalphos] (200 µM) | -1.41 ± 9 |
| NNC(N)=S [Thiosemicarbazide] (10 µM) | -1.62 ± 1.6 |
| [CH3][Hg][Cl] [Methyl mercuric (II) chloride] (10 µM) | 36.6 ± 5.5 |
| O=C(CCl)CCl [1,3-Dichloropropanone] (200 µM) | -1.2 ± 0.3 |
| CC(C)CC(C)Nc1ccc(Nc2ccccc2)cc1 (stereo not given) [N-(1,3-Dimethylbutyl)-N'-phenyl-p-phenylenediamine] (10 µM) | 6.74 ± 24 |
| Cl/C=C\C[N+]12CN3CN(CN(C3)C1)C2 [Chloroallyl methenamine chloride] (10 µM) | 3.14 ± 2.9 |
| N#C/C=C/C#N [Fumaronitrile] (10 µM) | -10.2 ± 27 |
| COc1ccccc1N [2-Methoxyaniline hydrochloride] (100 µM) | 2.44 ± 0.25 |
| O=C1OC(CCN2CCCCC2)OC1(c1ccccc1)c1ccccc1 (stereo not given) [Pipoxolan hydrochloride] (100 µM) | 78.1 ± 22 |
| ClC1=C(Cl)C2(Cl)C3C(Cl)C(Cl)CC3C1(Cl)C2(Cl)Cl (stereo not given) [Chlordane] (200 µM) | 27.9 ± 0.29 |
| CCC(C)(NC(=O)c1cc(Cl)c(C)c(Cl)c1)C(=O)CCl (stereo not given) [Zoxamide] (10 µM) | 10.1 ± 25 |
| NCCc1ccc(O)cc1 [Tyramine] (100 µM) | -4.6 ± 1.1 |
| CN(C)c1ccc(N(C)C)cc1 [*N,N,N',N'-Tetramethyl-p-phenylenediamine] (200 µM) | 91.8 ± 6 |
| CCc1cccc(CC)c1N(COC)C(=O)CCl [Alachlor] (100 µM) | 26.5 ± 9.3 |
| Nc1ccc(Cl)cc1Cl [2,4-Dichloroaniline] (200 µM) | -7.56 ± 1.5 |
| CCOCN(C(=O)CCl)c1c(C)cccc1CC [Acetochlor] (10 µM) | 104 ± 21 |
| C[C@@H]1O[C@@H](O[C@H]2C[C@@H](O)[C@]3(CO)[C@H]4[C@H](O)C[C@]5(C)[C@@H](C6=CC(=O)OC6)CC[C@]5(O)[C@@H]4CC[C@]3(O)C2)[C@H](O)[C@H](O)[C@H]1O [Ouabain] (10 µM) | 21.9 ± 10 |
